Of roughly 7,900 targets only a part is listed; those with a hit were picked by preference. About 0.6% of all pairs of compound and target were hits.
Compound: c1ccc([C@@H]2C[C@H]2NC2CCNCC2)cc1
Test: log2 fold change, soluble protein after heating vs DMSO (PISA); higher = thermal stabilisation; K562 cells, 10 uM, 30 min; active = over 0.2 and 3.5 SD of the protein, either way, in both replicates (recomputed)
In short: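 K562 cells at 2×10^6 cells/mL were given 10 μM compound for 30 min. Aliquots then went through 3 min of heating across 48°C-58°C, were pooled, and were extracted in PBS with 0.5% NP-40 at 4°C, and the supernatant after 21,000xg for 90 min was quantified by TMTpro 16plex LC-MS/MS with channel sums equalised. Thermal stability relative to control samples, from duplicates, is given as log2 fold change.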

Chain of UniProt Q96P47 (Q96P47 whole entry, looked up): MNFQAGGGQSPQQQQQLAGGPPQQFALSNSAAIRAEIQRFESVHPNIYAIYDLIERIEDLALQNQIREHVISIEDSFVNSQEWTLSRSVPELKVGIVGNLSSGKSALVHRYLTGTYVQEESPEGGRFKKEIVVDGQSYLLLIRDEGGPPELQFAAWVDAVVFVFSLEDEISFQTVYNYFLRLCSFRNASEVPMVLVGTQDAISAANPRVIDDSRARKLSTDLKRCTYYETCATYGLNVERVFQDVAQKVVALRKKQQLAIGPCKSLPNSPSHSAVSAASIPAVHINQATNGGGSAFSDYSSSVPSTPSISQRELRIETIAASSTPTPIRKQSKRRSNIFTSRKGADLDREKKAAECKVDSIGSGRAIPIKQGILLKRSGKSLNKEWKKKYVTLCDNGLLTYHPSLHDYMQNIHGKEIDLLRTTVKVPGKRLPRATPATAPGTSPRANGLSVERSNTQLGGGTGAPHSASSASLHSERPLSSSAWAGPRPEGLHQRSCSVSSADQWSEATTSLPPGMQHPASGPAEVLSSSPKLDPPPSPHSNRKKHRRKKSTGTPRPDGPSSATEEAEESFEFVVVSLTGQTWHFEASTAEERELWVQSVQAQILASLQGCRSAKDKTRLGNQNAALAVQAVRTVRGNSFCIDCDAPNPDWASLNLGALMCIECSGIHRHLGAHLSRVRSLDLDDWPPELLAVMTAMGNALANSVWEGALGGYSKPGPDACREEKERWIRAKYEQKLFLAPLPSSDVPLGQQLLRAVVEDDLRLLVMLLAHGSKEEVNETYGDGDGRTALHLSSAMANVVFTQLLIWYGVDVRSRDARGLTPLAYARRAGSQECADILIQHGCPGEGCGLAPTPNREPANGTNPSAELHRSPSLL
Chain of UniProt Q4L235 (Q4L235 whole entry, looked up): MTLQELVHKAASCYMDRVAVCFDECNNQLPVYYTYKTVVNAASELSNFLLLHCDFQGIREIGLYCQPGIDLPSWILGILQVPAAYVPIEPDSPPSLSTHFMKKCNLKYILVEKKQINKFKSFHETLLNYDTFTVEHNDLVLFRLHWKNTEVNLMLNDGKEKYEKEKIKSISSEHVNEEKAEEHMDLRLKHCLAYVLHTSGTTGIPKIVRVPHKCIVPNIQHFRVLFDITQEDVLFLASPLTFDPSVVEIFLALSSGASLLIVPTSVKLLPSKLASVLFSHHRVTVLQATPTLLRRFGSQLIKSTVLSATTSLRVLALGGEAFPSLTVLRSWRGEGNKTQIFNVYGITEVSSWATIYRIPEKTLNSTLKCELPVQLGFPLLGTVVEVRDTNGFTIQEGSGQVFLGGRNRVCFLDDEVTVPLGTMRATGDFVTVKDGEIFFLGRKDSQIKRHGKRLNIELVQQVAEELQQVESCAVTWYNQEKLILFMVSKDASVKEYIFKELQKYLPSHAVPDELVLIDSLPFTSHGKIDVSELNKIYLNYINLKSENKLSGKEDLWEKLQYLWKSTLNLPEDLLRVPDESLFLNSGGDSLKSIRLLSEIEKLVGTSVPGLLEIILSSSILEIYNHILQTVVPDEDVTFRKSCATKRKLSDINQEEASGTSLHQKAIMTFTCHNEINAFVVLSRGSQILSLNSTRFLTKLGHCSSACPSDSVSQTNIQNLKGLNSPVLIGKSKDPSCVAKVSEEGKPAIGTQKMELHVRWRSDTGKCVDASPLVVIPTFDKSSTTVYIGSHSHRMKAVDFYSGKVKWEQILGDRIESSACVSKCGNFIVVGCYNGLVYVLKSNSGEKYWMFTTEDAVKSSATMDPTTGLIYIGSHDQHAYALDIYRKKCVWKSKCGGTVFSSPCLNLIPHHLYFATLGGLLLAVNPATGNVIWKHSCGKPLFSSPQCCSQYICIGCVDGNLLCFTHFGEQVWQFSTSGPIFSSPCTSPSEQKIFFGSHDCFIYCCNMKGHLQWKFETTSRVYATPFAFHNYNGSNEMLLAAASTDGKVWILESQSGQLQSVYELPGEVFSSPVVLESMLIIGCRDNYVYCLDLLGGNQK
Chain of UniProt Q9Y587 (Q9Y587 whole entry, looked up): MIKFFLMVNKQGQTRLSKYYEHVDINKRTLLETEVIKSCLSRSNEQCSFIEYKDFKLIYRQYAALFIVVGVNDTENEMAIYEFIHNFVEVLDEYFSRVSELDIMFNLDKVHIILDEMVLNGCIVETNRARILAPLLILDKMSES
Chain of UniProt Q9UII2 (Q9UII2 whole entry, looked up): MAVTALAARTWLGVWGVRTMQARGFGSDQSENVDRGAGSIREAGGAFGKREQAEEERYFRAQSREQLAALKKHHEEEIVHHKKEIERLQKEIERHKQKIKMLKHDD
Chain of UniProt Q9P287 (Q9P287 whole entry, looked up): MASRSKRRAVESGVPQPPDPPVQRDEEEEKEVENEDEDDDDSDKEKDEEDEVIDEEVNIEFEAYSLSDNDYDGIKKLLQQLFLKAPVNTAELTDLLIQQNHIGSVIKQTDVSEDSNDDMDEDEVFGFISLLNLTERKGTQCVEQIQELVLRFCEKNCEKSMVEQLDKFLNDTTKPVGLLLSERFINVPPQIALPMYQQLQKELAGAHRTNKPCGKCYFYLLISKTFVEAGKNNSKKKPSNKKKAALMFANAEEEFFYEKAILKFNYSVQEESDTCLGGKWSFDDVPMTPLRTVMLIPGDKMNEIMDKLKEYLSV
Chain of UniProt Q9H7T9 (Q9H7T9 whole entry, looked up): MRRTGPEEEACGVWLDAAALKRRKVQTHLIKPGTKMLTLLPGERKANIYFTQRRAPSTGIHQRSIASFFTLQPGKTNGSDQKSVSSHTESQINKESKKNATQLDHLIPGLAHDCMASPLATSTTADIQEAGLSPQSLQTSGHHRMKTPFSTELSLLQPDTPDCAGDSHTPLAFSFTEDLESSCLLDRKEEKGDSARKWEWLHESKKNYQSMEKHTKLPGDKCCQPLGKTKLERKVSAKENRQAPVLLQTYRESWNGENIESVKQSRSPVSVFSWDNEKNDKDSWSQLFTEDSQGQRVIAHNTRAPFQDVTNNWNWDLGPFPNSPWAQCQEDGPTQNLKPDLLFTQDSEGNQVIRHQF
Chain of UniProt Q9BUT1 (Q9BUT1 whole entry, looked up): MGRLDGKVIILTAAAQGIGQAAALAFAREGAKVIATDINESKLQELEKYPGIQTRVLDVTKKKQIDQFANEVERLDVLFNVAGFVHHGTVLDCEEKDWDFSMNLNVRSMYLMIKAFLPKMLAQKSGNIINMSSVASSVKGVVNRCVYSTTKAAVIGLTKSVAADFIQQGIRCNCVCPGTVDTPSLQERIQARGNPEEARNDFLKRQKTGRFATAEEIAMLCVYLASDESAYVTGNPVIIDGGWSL
Chain of UniProt Q04771 (Q04771 whole entry, looked up): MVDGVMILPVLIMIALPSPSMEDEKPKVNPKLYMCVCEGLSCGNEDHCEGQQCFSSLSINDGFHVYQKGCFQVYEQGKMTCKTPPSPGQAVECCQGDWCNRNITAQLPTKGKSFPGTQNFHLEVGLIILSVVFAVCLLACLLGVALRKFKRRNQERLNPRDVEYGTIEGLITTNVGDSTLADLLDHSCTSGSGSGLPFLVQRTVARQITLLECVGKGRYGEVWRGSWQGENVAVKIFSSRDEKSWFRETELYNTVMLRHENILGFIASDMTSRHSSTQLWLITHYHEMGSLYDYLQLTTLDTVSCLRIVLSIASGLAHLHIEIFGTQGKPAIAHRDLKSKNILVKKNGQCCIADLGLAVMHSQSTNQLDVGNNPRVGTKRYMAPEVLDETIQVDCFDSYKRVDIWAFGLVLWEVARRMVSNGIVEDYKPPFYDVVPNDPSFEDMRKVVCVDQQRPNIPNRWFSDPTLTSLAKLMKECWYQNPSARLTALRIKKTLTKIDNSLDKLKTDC
Chain of UniProt Q92934 (Q92934 whole entry, looked up): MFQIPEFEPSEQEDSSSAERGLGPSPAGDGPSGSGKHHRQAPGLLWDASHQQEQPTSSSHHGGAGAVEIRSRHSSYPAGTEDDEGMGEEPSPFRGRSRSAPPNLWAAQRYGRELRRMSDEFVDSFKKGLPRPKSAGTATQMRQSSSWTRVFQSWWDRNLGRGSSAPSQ
Chain of UniProt P35611 (P35611 whole entry, looked up): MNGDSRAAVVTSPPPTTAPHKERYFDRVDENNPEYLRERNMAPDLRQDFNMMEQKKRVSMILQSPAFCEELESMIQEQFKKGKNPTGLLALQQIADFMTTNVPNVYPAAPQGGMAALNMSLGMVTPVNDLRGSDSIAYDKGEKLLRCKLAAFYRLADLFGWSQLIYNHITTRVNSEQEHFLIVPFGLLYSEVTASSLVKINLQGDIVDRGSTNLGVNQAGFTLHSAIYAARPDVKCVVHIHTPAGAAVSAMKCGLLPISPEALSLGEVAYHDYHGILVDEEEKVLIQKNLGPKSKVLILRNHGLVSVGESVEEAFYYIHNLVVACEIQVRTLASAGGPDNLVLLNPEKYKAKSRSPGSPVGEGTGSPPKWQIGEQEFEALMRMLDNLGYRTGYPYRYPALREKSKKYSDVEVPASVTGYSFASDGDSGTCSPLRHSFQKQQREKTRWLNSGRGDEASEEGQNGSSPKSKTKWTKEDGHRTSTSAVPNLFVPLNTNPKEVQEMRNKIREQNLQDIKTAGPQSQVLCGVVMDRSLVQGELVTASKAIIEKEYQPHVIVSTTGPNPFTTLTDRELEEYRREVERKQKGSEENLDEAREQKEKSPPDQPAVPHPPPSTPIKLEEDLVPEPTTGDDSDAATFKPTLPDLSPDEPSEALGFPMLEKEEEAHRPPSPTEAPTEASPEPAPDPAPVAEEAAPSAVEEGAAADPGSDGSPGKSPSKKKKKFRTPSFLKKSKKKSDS
Chain of UniProt Q9BTE6 (Q9BTE6 whole entry, looked up): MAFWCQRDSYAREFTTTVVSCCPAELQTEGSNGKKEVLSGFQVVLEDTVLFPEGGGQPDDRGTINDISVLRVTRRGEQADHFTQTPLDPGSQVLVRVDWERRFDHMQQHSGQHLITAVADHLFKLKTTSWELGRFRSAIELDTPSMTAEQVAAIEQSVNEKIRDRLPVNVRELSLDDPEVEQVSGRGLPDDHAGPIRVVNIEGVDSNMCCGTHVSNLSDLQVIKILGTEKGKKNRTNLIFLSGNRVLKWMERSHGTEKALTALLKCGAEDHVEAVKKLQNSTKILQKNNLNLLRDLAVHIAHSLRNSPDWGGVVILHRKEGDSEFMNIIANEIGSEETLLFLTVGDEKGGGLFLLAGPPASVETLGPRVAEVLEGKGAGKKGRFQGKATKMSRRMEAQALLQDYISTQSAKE

Question: For ADD1 isoform 4 (UniProt P35611), which log2 fold change is on record?
Answer: 0.217 (inactive)

Question: Which log2 fold change does the source give for AGAP3 isoform 4 (UniProt Q96P47) here?
Answer: 0.05 (inactive)

Question: AASDH (UniProt Q4L235) was tested. Which log2 fold change did it give?
Answer: 0.037 (inactive)

Question: For AUNIP isoform 2 (UniProt Q9H7T9), which log2 fold change is on record?
Answer: -0.014 (inactive)

Question: Which log2 fold change does the source give for AARSD1 (UniProt Q9BTE6) here?
Answer: -0.068 (inactive)

Question: For AUP1 (UniProt Q9Y679), which log2 fold change is on record?
Answer: -0.051 (inactive)

Question: How did the log2 fold change turn out when BCCIP isoform 2 (UniProt Q9P287) was run?
Answer: 0.014 (inactive)

Question: For BDH2 (UniProt Q9BUT1), which log2 fold change is on record?
Answer: 0.12 (inactive)

Question: With ADD3 isoform 2 (UniProt Q9UEY8) as the target, how does the log2 fold change read?
Answer: 0 (inactive)

Question: Which log2 fold change does the source give for BAD (UniProt Q92934) here?
Answer: 0.032 (inactive)

Question: ACVR1 (UniProt Q04771) was tested. Which log2 fold change did it give?
Answer: 0.072 (inactive)

Question: With AKNA (UniProt Q7Z591) as the target, how does the log2 fold change read?
Answer: 0.206 (inactive)

Question: For ATP5IF1 (UniProt Q9UII2), which log2 fold change is on record?
Answer: -0.079 (inactive)

Question: Which log2 fold change does the source give for ALDH1B1 (UniProt P30837) here?
Answer: 0.009 (inactive)

Question: For ATG9A (UniProt Q7Z3C6), which log2 fold change is on record?
Answer: -0.05 (inactive)

Question: Which log2 fold change does the source give for APAF1 (UniProt O14727) here?
Answer: 0.055 (inactive)

Question: How did the log2 fold change turn out when AFDN isoform 1 (UniProt P55196) was run?
Answer: 0.177 (inactive)

Question: For BAIAP2 isoform 4 (UniProt Q9UQB8), which log2 fold change is on record?
Answer: 0.151 (inactive)

Question: With ABCA4 (UniProt P78363) as the target, how does the log2 fold change read?
Answer: -0.128 (inactive)

Question: Which log2 fold change does the source give for AP4S1 (UniProt Q9Y587) here?
Answer: 0 (inactive)

Source: the supplement of paper PMC10849652
